Results filed as inconclusive are left out. Active and inactive are the calls of the source. The call rests on the fitted dose curve; in most records, active means well fitted inhibition curve with a large enough effect; inconclusive means small, poorly fitted or top-dose-only effect; inactive means flat fitted curve, though single readings scatter.
Key:
Assay in all cases: qHTS profiling for inhibitors of Plasmodium falciparum proliferation (AID 504749); further: nearly all actives have a fitted effect of over 60% in size
Conditions in all cases: P. falciparum in erythrocytes, SYBR Green DNA, 72 h; series mostly up to 28.7 µM
[1] = test system: CP191
Method in brief: (§1)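 Parasite proliferation within erythrocytes, 72 h exposure. Endpoint: SYBR Green I fluorescence after overnight lysis at room temperature. Controls: 0.29 uM artemisinin, DMSO.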

[2] = test system: CP192
Method in brief: as §1

[3] = test system: CP194
Method in brief: as §1

[4] = test system: CP201
Method in brief: as §1

[5] = test system: CP203
Method in brief: as §1

[6] = test system: CP211
Method in brief: as §1

[7] = test system: CP215
Method in brief: as §1

[8] = test system: CP217
Method in brief: as §1

[9] = test system: CP238
Method in brief: as §1

[10] = test system: CP247
Method in brief: as §1

[11] = test system: CP250
Method in brief: as §1

[12] = test system: CP252
Method in brief: as §1

[13] = test system: CP256
Method in brief: as §1

[14] = test system: CP262
Method in brief: as §1

[15] = test system: CP265
Method in brief: as §1

[16] = test system: CP266
Method in brief: as §1

[17] = test system: CP268
Method in brief: as §1

[18] = test system: CP269
Method in brief: as §1

[19] = test system: CP237
Method in brief: as §1

[20] = test system: CP260
Method in brief: as §1

Measured: Potency
Potency means the concentration at half of the fitted maximal effect.

COc1ccc2cc([C@H](C)C(=O)O)ccc2c1
inactive: [1] | [2] | [3] | [4] | [5] | [6] | [7] | [8] | [9] | [10] | [11] | [12] | [13] | [14] | [15] | [16] | [17] | [18]

CCCCCCCCOc1ccccc1C(=O)Nc1ccc(C(=O)OCC[N+](C)(CC)CC)cc1
active: [1] 7.94 µM | [8] 10 µM | [19] 7.94 µM | [9] 8.91 µM | [10] 10 µM | [20] 7.08 µM
inactive: [14]

CC(C)(S)[C@@H](N)C(=O)O
inactive: [1] | [3] | [4] | [5] | [6] | [7] | [8] | [19] | [9] | [10] | [11] | [12] | [13] | [20] | [14] | [15] | [16] | [17] | [18]

CCc1nc(N)nc(N)c1-c1ccc(Cl)cc1
inactive: [2] | [3] | [4] | [5] | [9] | [11] | [13] | [20] | [14] | [15] | [16] | [17] | [18]

Cc1nc(Nc2ncc(C(=O)Nc3c(C)cccc3Cl)s2)cc(N2CCN(CCO)CC2)n1
inactive: [2] | [4] | [9] | [13] | [20] | [14] | [15] | [17]

CC1=C(C)C(=O)C(C(CCCCCC(=O)O)c2ccccc2)=C(C)C1=O (stereo not drawn)
active: [10] 3.98 µM
inactive: [1] | [2] | [4] | [19] | [9] | [13] | [20] | [14] | [15] | [16] | [17] | [18]

O=C(O)c1cn(-c2ccc(F)cc2)c2cc(N3CCNCC3)c(F)cc2c1=O
inactive: [1] | [2] | [8] | [10] | [11] | [16]

CCC[C@@H]1C[C@@H](C(=O)N[C@@H]([C@H]2O[C@H](SC)[C@H](O)[C@@H](O)[C@H]2O)[C@@H](C)O)N(C)C1
inactive: [11]
active: [7] 2.69 µM | [13] 0.398 µM | [14] 2.39 µM

CC[C@]1(O)C[C@H]2CN(CCc3c([nH]c4ccccc34)[C@@](C(=O)OC)(c3cc4c(cc3OC)N(C=O)[C@H]3[C@@](O)(C(=O)OC)[C@H](OC(C)=O)[C@]5(CC)C=CCN6CC[C@]43[C@@H]65)C2)C1
active: [1] 2.24 µM | [3] 1.69 µM | [6] 2.13 µM | [8] 4.47 µM | [19] 0.0501 µM | [9] 2.24 µM | [11] 3.55 µM | [12] 3.55 µM | [13] 2.24 µM | [20] 0.0794 µM

Cc1cc(C2CCCCC2)n(O)c(=O)c1
active: [1] 3.16 µM | [5] 6.42 µM | [6] 6.42 µM | [7] 1.02 µM | [8] 3.55 µM | [12] 3.55 µM | [18] 5.73 µM

NNc1nncc2ccccc12
active: [1] 3.55 µM
inactive: [2] | [3] | [4] | [6] | [8] | [9] | [12] | [14] | [16]

Cc1c(C(=O)NN2CCCCC2)nn(-c2ccc(Cl)cc2Cl)c1-c1ccc(Cl)cc1
inactive: [14]
active: [1] 11.2 µM | [3] 16.9 µM | [5] 13.5 µM | [7] 13.5 µM | [8] 11.2 µM | [19] 12.6 µM | [10] 7.94 µM | [13] 11.2 µM | [15] 11.2 µM

Nc1nc(Cl)nc2c1ncn2[C@H]1C[C@H](O)[C@@H](CO)O1
inactive: [1] | [8] | [19] | [9] | [10] | [11] | [12] | [13] | [20] | [15]

COC(=O)C1=C(C)NC(C)=C(C(=O)OCCCN2CCC(c3ccccc3)(c3ccccc3)CC2)C1c1cccc([N+](=O)[O-])c1 (stereo not drawn)
active: [1] 4.47 µM | [3] 5.36 µM | [4] 9.53 µM | [5] 9.53 µM | [6] 6.01 µM | [7] 6.75 µM | [8] 3.55 µM | [19] 2.82 µM | [9] 8.91 µM | [10] 6.31 µM | [11] 7.08 µM | [12] 5.01 µM | [13] 7.08 µM | [20] 2.82 µM | [14] 6.01 µM | [15] 7.94 µM | [16] 9.53 µM | [17] 9.53 µM | [18] 4.78 µM

CCCCCCCCCCCCCCCCCCCCCCO
inactive: [1] | [2] | [4] | [5] | [6] | [7] | [8] | [19] | [9] | [10] | [11] | [12] | [13] | [20] | [14] | [15] | [16] | [17] | [18]

O=C(OC1C[C@H]2CC[C@@H](C1)[N+]21CCCC1)C(O)(c1ccccc1)c1ccccc1 (stereo partly drawn)
active: [2] 3.79 µM | [6] 1.9 µM | [9] 3.55 µM | [13] 3.55 µM | [14] 4.26 µM | [15] 3.98 µM

Cc1ccc(NC(=O)c2ccc(CN3CCN(C)CC3)cc2)cc1Nc1nccc(-c2cccnc2)n1
active: [8] 11.2 µM | [19] 8.91 µM | [18] 15.1 µM

Cc1cc(=O)c2c(O)c3c(O)cc(=O)c4c3c3c(cc(O)c1c23)C(C)(C)C=4O
active: [1] 1.12 µM | [3] 2.69 µM | [5] 1.9 µM | [7] 2.39 µM | [8] 0.891 µM | [19] 1.41 µM | [9] 1 µM | [10] 1.78 µM | [11] 1.41 µM | [12] 1.26 µM | [13] 1.58 µM | [20] 1.58 µM | [15] 1.58 µM | [18] 2.69 µM

COCCCOc1ccnc(CS(=O)c2nc3ccccc3[nH]2)c1C (stereo not drawn)
inactive: [2] | [4] | [5] | [6] | [7] | [8] | [9] | [11] | [12] | [13] | [14] | [15] | [16] | [17]

CC(C)c1ccc2oc3nc(N)c(C(=O)O)cc3c(=O)c2c1
active: [10] 5.62 µM
inactive: [2] | [3] | [4] | [5] | [6] | [7] | [19] | [9] | [13] | [14] | [15] | [17] | [18]

CCCCC(CC)COC(=O)C(C#N)=C(c1ccccc1)c1ccccc1 (stereo not drawn)
inactive: [2] | [4] | [5] | [6] | [9] | [12] | [14] | [17] | [18]
active: [13] 8.91 µM

CCC(C)(Oc1ccc(C2(c3ccc(OC(C)(CC)C(=O)O)cc3)CCCCC2)cc1)C(=O)O (stereo not drawn)
inactive: [1] | [3] | [4] | [5] | [6] | [7] | [8] | [19] | [9] | [10] | [11] | [12] | [13] | [14] | [15] | [16] | [17] | [18]

CN1CCC(=C2c3ccccc3CCc3sccc32)CC1
inactive: [11] | [14]

Cn1c(NCCN(CCO)CCCc2ccc([N+](=O)[O-])cc2)cc(=O)n(C)c1=O
inactive: [2] | [3] | [4] | [5] | [6] | [7] | [8] | [19] | [9] | [11] | [12] | [13] | [20] | [14] | [15] | [16] | [17] | [18]

N=C(N)c1ccc2cc(OC(=O)c3ccc(N=C(N)N)cc3)ccc2c1
active: [1] 3.98 µM | [19] 7.08 µM | [10] 8.91 µM
inactive: [2] | [11]

Clc1ccc(C(Cn2ccnc2)OCc2ccsc2Cl)c(Cl)c1 (stereo not drawn)
active: [1] 7.08 µM | [2] 16.9 µM | [3] 8.49 µM | [5] 4.78 µM | [6] 13.5 µM | [7] 6.01 µM | [8] 5.01 µM | [19] 3.98 µM | [9] 10 µM | [10] 5.01 µM | [11] 11.2 µM | [12] 7.94 µM | [13] 10 µM | [20] 11.2 µM | [14] 13.5 µM | [15] 7.94 µM | [17] 12 µM | [18] 6.75 µM

CN(c1nccc(=O)[nH]1)C1CCN(c2nc3ccccc3n2Cc2ccc(F)cc2)CC1
inactive: [1] | [2] | [4] | [19] | [9] | [11] | [12] | [13] | [20] | [14] | [15] | [17]

O=C(CS(=O)Cc1ccco1)NCC=CCOc1cc(CN2CCCCC2)ccn1 (stereo not drawn)
inactive: [2] | [3] | [4] | [5] | [6] | [7] | [8] | [19] | [9] | [10] | [11] | [12] | [20] | [14] | [15] | [16] | [17] | [18]

COC1=C(OC)C(=O)C(CCCCCCCCCCO)=C(C)C1=O
inactive: [2] | [3] | [4] | [5] | [6] | [7] | [8] | [19] | [9] | [11] | [12] | [13] | [20] | [14] | [15] | [16] | [17] | [18]
